SMILES strings stand for the structures. Where “and” joins values, the source holds several entries; their conditions need not be identical. Identical values can stand only once. Results filed as inconclusive are left out. Calls of active or inactive are those of the source. The calls were made as follows: active = hit-call score of the fitted dose curve at least 0.9, where 1 is the maximum; inconclusive = response in the unintended direction; inactive = score below 0.9.

mouse Peroxisome Proliferator-activated Receptor gamma (PPARg), Pparg (gene 19016), sequence (P37238 whole entry, looked up): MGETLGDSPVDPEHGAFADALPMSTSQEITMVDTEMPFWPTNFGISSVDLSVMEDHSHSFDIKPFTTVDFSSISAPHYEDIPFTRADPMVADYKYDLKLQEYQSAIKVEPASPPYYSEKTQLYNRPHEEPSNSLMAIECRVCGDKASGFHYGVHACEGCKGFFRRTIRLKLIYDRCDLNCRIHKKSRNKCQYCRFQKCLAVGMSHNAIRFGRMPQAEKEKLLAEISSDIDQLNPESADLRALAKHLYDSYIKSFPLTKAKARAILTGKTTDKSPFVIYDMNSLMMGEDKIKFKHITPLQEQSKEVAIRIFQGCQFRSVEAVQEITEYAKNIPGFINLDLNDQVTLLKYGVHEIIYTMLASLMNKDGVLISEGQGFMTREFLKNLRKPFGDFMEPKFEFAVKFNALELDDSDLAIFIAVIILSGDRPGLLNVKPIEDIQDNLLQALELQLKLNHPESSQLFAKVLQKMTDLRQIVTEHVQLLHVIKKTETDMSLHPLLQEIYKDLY

For the assay, the target named is mouse Peroxisome Proliferator-activated Receptor gamma (PPARg), Pparg (gene 19016) (UniProt P37238). In words: ATG_mPPARg_XSP2: Attagene TRANS-FACTORIAL Multi-Species (XSP2) HepG2 Assay for mouse Peroxisome Proliferator-activated Receptor gamma (PPARg) (AID 2283830).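 Also: hits are gains in reporter mRNA above DMSO so AC50 marks activation.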 On the procedure:
ATG_XSP2_multi-species_TRANS is a cell-based, multiplexed assay created by modifying the existing Attagene TRANS-FACTORIAL system to include a panel of nuclear receptors from some or all the following species: human (Homo sapiens), mouse (Mus musculus), frog (Xenopus laevis), zebrafish (Danio rerio), chicken (Gallus gallus), and turtle (Chrysemys picta). The […] format uses HepG2, a human liver cell line, with measurements taken at 24 hours after chemical dosing in a 24-well plate. Xsp2 included 3 nM 6-alpha-fluorotestosterone and 1.5 nM norgestrel to stimulate the androgen receptor.ATG_mPPARg_XSP2 is one of 29 assay components measured or calculated from the ATG_XSP2_multi-species_TRANS assay. It is designed to make measurements of mRNA induction, a form of inducible reporter, as detected with fluorescence intensity signals by Reverse transcription polymerase chain reaction (RT-PCR) and Capillary electrophoresis technology.The assay endpoint ATG_mPPARg_XSP2 was analyzed in the positive analysis fitting direction relative to DMSO as the negative control and baseline of activity. Using a type of inducible reporter, measures of mRNA for gain-of-signal activity can be used to understand the reporter gene at the transcription factor-level as they relate to the gene PPARg. Furthermore, this assay endpoint can be referred to as a primary readout, because this assay has produced multiple assay endpoints where this one serves a reporter gene function. To generalize the intended target to other relatable targets, this assay endpoint is annotated to the nuclear receptor intended target family, where the subfamily is non-steroidal.
Human liver HepG2 cells are transiently transfected with multiple reporter transcription units (MRTUs) in 6-well plates using FuGene 6 reagent (Roche; 3 ml FuGene/1 mg DNA). The MRTU constructs are regulated by a cis-regulating element (promoter). […] A major difference between the CIS and TRANS system is that in CIS activities of endogenous TFs are measured, whereas the TRANS assay evaluates changes in activities of exogenous, chimeric NR-Gal4 proteins. […] At the end of 24 hour incubation, total RNA was isolated using TriZol reagent (Invitrogen). The isolated RNA is then reverse-transcribed using oligo(dT) primer and Mo-MLV reverse transcriptase (Invitrogen) with DNAse I (Ambion) treatment for 30 min. The one-tenth of the produced cDNA was amplified by PCR using Taq DNA polymerase (Invitrogen) and two reporter sequence-specific primers. The PCR products were fluorescently labeled by primer extension with 6-arboxyfluorescein (6-FAM) 5'-labeled reporter sequence-specific primer (2 min at 95 C, 20 s at 68 C and 10 min at 72 C) and these products were digested with 5U of HpaI (New England Biolabs) for 2h at 37 C. The fragments were purified using Qiaquick PCR columns (Qiagen), analyzed on an ABI 3130xL genetic analyzer (Applied Biosystems) with peak positions identified by using a set of X-rhodamine (ROX)-labeled MapMarker1000 molecular weight standards (BioVentures). The raw capillary electrophoresis data was processed using Attagraph software (Attagene).
Regarding `CC1(C)C(C=C(Cl)Cl)C1C(=O)OC(C#N)c1cccc(Oc2ccccc2)c1` (stereo not given), the AC50 was 27.8 µM (active).

With `CCN(CC)C(=O)C(C)Oc1cccc2ccccc12` (stereo not given), the AC50 is 42.6 µM (active).

Consider `N#Cc1c[nH]cc1-c1cccc2c1OC(F)(F)O2`, for which the AC50 is 27.2 µM (active).

As to `CSC(=O)c1c(C(F)F)nc(C(F)(F)F)c(C(=O)SC)c1CC(C)C`, the AC50 was 5.52 µM (active).

With `C=C(C)CN(CC)c1c([N+](=O)[O-])cc(C(F)(F)F)cc1[N+](=O)[O-]`, the AC50 is 43.7 µM (active) and 52.8 µM (active).

Consider `CC1(C)CCC(=Cc2ccc(Cl)cc2)C1(O)Cn1cncn1` (stereo not given), for which the result was inactive.

Consider `CC(C)NC(=O)N1CC(=O)N(c2cc(Cl)cc(Cl)c2)C1=O`, for which the concentration at half-maximal activity (AC50) is 40.6 µM (active).

With `Cc1c(COC(=O)[C@@H]2[C@H](/C=C(\Cl)C(F)(F)F)C2(C)C)cccc1-c1ccccc1`, the compound was classed as inactive.

`COP(=S)(OC)Oc1ccc([N+](=O)[O-])c(C)c1`: the AC50 is 31.3 µM (active).

Regarding `COP(=S)(OC)SCn1nnc2ccccc2c1=O`, the AC50 is 51.6 µM (active) and 32.6 µM (active).

What is called AC50 is the midpoint of the concentration-response curve, whichever way the signal moves.

(Values after PubChem BioAssay (EPA / NIEHS).)
